This is one part of a sample in which hits are shown more often than they occur.
DUX4 inh: DUX4-mediated transcription inhibition | activity change, negative = inhibition, % (test concentration not listed) | AID 1224904 | 293T-iDUX4 ZSCAN4-Gaussia luciferase reporter, 24 h; stronger effect = lower value | 37,000 tested, 0.8% active;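 active = mean inhibition of at least 10% in the main channel, exceeding the control channel by a set limit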
A number is an active result; ! = not active in a repeat.

For C/C=C/c1ccc([C@@H]2[C@@H](CO)N3CCCCN(S(=O)(=O)c4ccc(F)cc4)C[C@H]23)cc1 the results were DUX4 inh inactive.
For COc1ccccc1-c1ccc(C2[C@@H]3CN(C(=O)c4ccncc4)C[C@H]2N3)cc1 (some centres undefined) the results were DUX4 inh inactive.
Screening COCC(=O)Nc1ccc2c(c1)C(=O)N(C)C[C@@H](OC)[C@@H](C)CN(CC1CCCCC1)[C@H](C)CO2 returned DUX4 inh inactive.
O=C(c1ccc(F)cc1)N1CC[C@@H]2[C@H]1c1cc(-c3ccccc3F)ccc1N[C@@H]2CO was read as DUX4 inh inactive.
Screening COc1cccc(NC(=O)N2CC(=O)N3[C@H](CO)[C@@H](c4ccc(C#CC5CCCCC5)cc4)[C@@H]3C2)c1 returned DUX4 inh inactive.
Screening O=C(c1cccnc1)N1CC[C@H]2[C@H](CO)Nc3ccc(C#Cc4cccnc4)cc3[C@H]21 returned DUX4 inh inactive.
`C[C@H](CO)N1C[C@H](C)[C@H](CN(C)CC2CC2)Oc2cc(C#Cc3ccncc3)ccc2S1(=O)=O` gave DUX4 inh inactive.
O=S(=O)(c1cccs1)N1CCCCN2[C@@H](CO)[C@H](c3ccc(Br)cc3)[C@@H]2C1 was read as DUX4 inh -14.0.
`COc1ccc(C#Cc2ccc([C@@H]3[C@@H](CO)N4CCCCN(S(=O)(=O)c5ccccc5)C[C@H]34)cc2)cc1` gave DUX4 inh inactive.
Screening COc1ccc(OC(=O)N(C)C[C@@H]2OCc3cn(nn3)CCCC(=O)N([C@H](C)CO)C[C@@H]2C)cc1 returned DUX4 inh inactive.
CCCC#Cc1ccc([C@H]2[C@H]3CN(C(=O)Nc4ccccc4)CC(=O)N3[C@H]2CO)cc1 was read as DUX4 inh inactive.
`CNC[C@H]1Oc2ncc(Br)cc2C(=O)N([C@@H](C)CO)C[C@@H]1C` gave DUX4 inh inactive.
`CN1c2ccc(-c3cccc(F)c3)cc2[C@@H]2[C@@H](CCN2C(=O)C2CCOCC2)[C@@H]1CO` gave DUX4 inh inactive.
COc1ccccc1CN1C[C@H](C)[C@@H](OC)CN(C)C(=O)c2ccc(NC(C)=O)cc2OC[C@@H]1C was read as DUX4 inh inactive.
For COc1ccc(C#Cc2ccc([C@@H]3[C@@H](CO)N4CCCCN(C)C[C@H]34)cc2)cc1 the results were DUX4 inh inactive.
Screening CCCNC(=O)N1C[C@@H](C)[C@@H](OC)CN(C)C(=O)c2cc(NS(C)(=O)=O)ccc2OC[C@@H]1C returned DUX4 inh inactive.
Screening C/C=C/c1ccc([C@H]2[C@@H](CO)N3CCCCN(S(=O)(=O)c4cccc(C)c4)C[C@@H]23)cc1 returned DUX4 inh -44.1.
Screening Cc1ccccc1-c1ccc(C2[C@@H]3CN(S(=O)(=O)c4ccccc4)C[C@H]2N3)cc1 (some centres undefined) returned DUX4 inh -50!.
For CS(=O)(=O)N1[C@@H](CO)[C@@H](c2ccccc2)C12CN(C(=O)c1ccccc1F)C2 the results were DUX4 inh inactive.
O=C(c1cccc(F)c1)N1CC[C@@H]2[C@H](CO)Nc3ccc(C#CC4CC4)cc3[C@@H]21 was read as DUX4 inh inactive.
Screening OC[C@@H]1[C@@H](c2ccc(C#Cc3cccnc3)cc2)[C@H]2CN(Cc3ccccc3F)CCCCN12 returned DUX4 inh -45.3.
COc1ccc(NC(=O)N2C[C@@H]3N[C@H](C2)C3c2ccc(-c3cncnc3)cc2)cc1 (some centres undefined) was read as DUX4 inh inactive.
For Cc1nn(C)cc1NC(=O)C[C@H]1CC[C@@H]2[C@@H](COc3ccc(NC(=O)Nc4cccc(Cl)c4)cc3C(=O)N2C)O1 the results were DUX4 inh inactive.
Screening CC(=O)N1CC(=O)N2[C@H](C1)[C@@H](c1ccc(C#Cc3cccnc3)cc1)[C@@H]2CO returned DUX4 inh inactive.
`O=C(Cc1ccccc1)N1CC[C@@H]2[C@H](CO)Nc3ccc(C#Cc4cccc(F)c4)cc3[C@@H]21` gave DUX4 inh -19.0.
`C[C@H]1CN([C@@H](C)CO)C(=O)CCCn2cc(nn2)CO[C@H]1CN(C)C(=O)Nc1ccnc(N2CCOCC2)c1` gave DUX4 inh inactive.
Screening O=C(c1cccc(F)c1)N1CC[C@@H]2[C@H]1c1cc(-c3ccccc3F)ccc1N[C@@H]2CO returned DUX4 inh inactive.
For Cc1ccc(S(=O)(=O)N2[C@@H]3CNC[C@H]2C3c2ccc(-c3cccnc3)cc2)cc1 (some centres undefined) the results were DUX4 inh inactive.
For COc1ccc(C#Cc2ccc([C@@H]3[C@H](CO)N4CCCCN(C)C[C@@H]34)cc2)cc1 the results were DUX4 inh -24.5.
O=C(Nc1ccc2c(c1)[C@@H]1C[C@@H](CC(=O)N3CCc4ccccc4C3)O[C@@H](CO)[C@@H]1O2)C1CCOCC1 was read as DUX4 inh inactive.
`CCCNC(=O)N1CC2(C1)[C@@H](c1ccccc1)[C@@H](CO)N2C(=O)C1CC1` gave DUX4 inh inactive.

Compound activity deposited in PubChem by Broad Institute.
